Data as given in ChEMBL document CHEMBL4513216, “Probing the Open Global Health Chemical Diversity Library for Multistage-Active Starting Points for Next-Generation Antimalarials” (ACS Infect Dis, 2020).
Hit rate of the full screen: of about 69,000 compounds, about 8,600 (12%) showed an effect of 50% or more. For the sample, strong results were picked, then their nearest neighbours and some compounds at random.

What follows are molecules tested on Plasmodium berghei (assay: Screen against P. berghei liver stage (PbLuc), transformed with Luciferase, at 10uM). Conditions: tested at 10 uM.
Type: functional, HepG2

| SMILES | INHIBITION [%] |
| --- | --- |
| NC(=O)CN(C(=O)c1cccc(C(F)(F)F)c1)C1CCCC1 | -52.4 |
| O=C(c1ccccn1)N1CCC2(CC1)COC(COCC1CC1)C2 (configuration not stated) | 23.5 |
| CNC(=O)c1cc2c(nc1NCC(C)C)CCN(c1ncccn1)CC2 | 85.4 |
| Cc1ccc2c(c1)OC(C)CN2C(=O)CCc1cccnc1 (configuration not stated) | 43.4 |
| CCOCC(=O)N1CCC(Cc2nnc(SC)n2C)CC1 | 48 |
| C1CCC(c2nn3c(C4CCCO4)nnc3s2)C1 (configuration not stated) | 1.24 |
| O=C(c1ccc(Cl)o1)N1CCCN(Cc2cscn2)CC1 | 50.4 |
| c1ccc(OCCN2CCC(c3nnc(-c4cccnc4)o3)CC2)cc1 | 20.8 |
| Cc1cnc(N2CCC3(CC2)CC3CN(C)Cc2cccnc2)nc1 (configuration not stated) | 71.6 |
| CC(C)CCNC(=O)c1ccc(Cl)c(NS(C)(=O)=O)c1 | 54.4 |
| COc1ccc(CCN(C)C(C(=O)O)c2ccc(F)c(C)c2)cc1OC (configuration not stated) | 16.7 |
| CS(=O)(=O)N1CC2(CCCN(C3COC3)C2)Cc2ccccc21 (configuration not stated) | 28.4 |
| COc1cc(C#N)ccc1OCC(=O)NS(=O)(=O)c1cccnc1 | 19.4 |
| COCCN1CCN(Cc2cnc(C(C)C)nc2)CC1 | 53.2 |
| Cc1cc(NCCO)nc(N2CCC(Cc3ccccc3)CC2)c1C#N | 29.1 |
| Cc1ncc(CC(=O)N2CCC3(CCC(=O)N(CCO)C3)CC2)c(=O)[nH]1 | 46.1 |
| COc1c(CNCc2ccc(C(=O)N(C)C)cc2)c(C)nn1C | 56.3 |
| Cc1cccc(Nc2nccnc2C2CCCN(CC(=O)N(C)C)C2)n1 (configuration not stated) | 36.7 |
| OCc1cccc(CNCc2cccc3c2OCCO3)c1 | -33.4 |
| Fc1ccc(Cn2ncc3c2CN(c2ncccn2)C3)cc1 | -1.91 |
| CCOCCCNC(=O)N(C)Cc1ccc(SC)c(OC)c1 | 12.6 |
| CN1CCN(C2CCN(C(=O)CCC3CCCC3)CC2)CC1 | 29.8 |
| OC(CN1CCN(Cc2cccnc2)CC1)c1cccs1 (configuration not stated) | 10.1 |
| Cc1cnc(N)c(C(=O)C2CCN(C(=O)c3ccccc3F)CC2)c1 | 56.9 |
| Cn1cc(CN2CCC(F)(F)C3(CCN(c4cccnc4)C3)C2)cn1 (configuration not stated) | 15.4 |
| O=C(Cc1csc(-c2nnc[nH]2)n1)N1CCCC1Cn1cccn1 (configuration not stated) | 39.5 |

| SMILES | INHIBITION [%] |
| --- | --- |
| Cc1cnn(CC2CCCCN2C(=O)c2ccc3c(c2)COC3)c1 (configuration not stated) | -18 |
| Cc1ncsc1CN(Cc1ccccc1)Cc1ccncc1 | 12.1 |
| CCn1ncc(S(=O)(=O)NC2(CN3CCOCC3)CCCCC2)c1C | 32.8 |
| CCOCCc1nc(Cc2ccccc2)n[nH]1 | 10.3 |
| COc1ccccc1N1CCN(C(=O)CCn2ccc(C)n2)CC1 | 16.2 |
| CS(=O)(=O)N1CCOCC2(CCN(C(=O)c3cnccn3)CC2)C1 | -6.23 |
| CCc1cnc2c(c1Nc1ccccc1OC)c(=O)n(C)c(=O)n2C | 15.4 |
| CCCN1CCC(Nc2cc(-c3ccccc3)ccc2OC)CC1 | 78.9 |
| CN1CCN(CC2CN(CC3CC3)Cc3nccn3C2)CC1 (configuration not stated) | 19.4 |
| CN(C)C(=O)c1cc(-c2ccccc2)[nH]n1 | -35 |
| Nc1ccc(-c2cnc(C3CCCN3)cn2)cn1 (configuration not stated) | -4.175 |
| CC(C)c1nc(C2CCCN2Cc2ccncc2Cl)no1 (configuration not stated) | 53.9 |
| CCn1cnnc1C1CCN(C(=O)c2cc(OC)ccc2OC)CC1 | 23.7 |
| CCNC(=O)[C@@H]1C[C@@H](N)CN1C(=O)CCc1ccc(C)c(C)c1 | 15.3 |
| COc1ccc(NCc2c[nH]nc2-c2cccnc2)cc1 | 56.8 |
| CCc1nc(CN2CC[C@@](O)(CCOC)[C@H](C)C2)cs1 | 0.868 |
| CCc1cn[nH]c1C1CCN(c2cc(C)c3cccc(OC)c3n2)CC1 | 42.7 |
| O=C(O)c1cccnc1N1CCN(Cc2ccc(F)cc2)C(CCO)C1 (configuration not stated) | 68.6 |
| CC(C)(N)C(=O)N1CCC(c2nccnc2Oc2cccc(F)c2)CC1 | 56 |
| COCC1CN(Cc2ccc(OC)cc2)S(=O)(=O)c2cnccc2O1 (configuration not stated) | 13.9 |
| Cc1cnc(CN(Cc2ccccc2)CC2CCOCC2)cn1 | 14.2 |
| Cc1nn2cc(CCNC(=O)c3cc(C(C)C)nn3C)nc2s1 | 82.7 |
| CCCN1CCC(CC(=O)N[C@H](C(=O)O)c2cccc(F)c2F)CC1 | 53 |
| Cc1nn(C)c2cn(CC(=O)NC3CCSCC3)nc12 | 19.8 |
| CN1CCOC(CNCc2cccc(OCC(F)(F)F)c2)C1 (configuration not stated) | 21.7 |
| CC(C)N1[C@H](Cn2cncn2)C[C@@H]2CN(Cc3cccs3)CC[C@@H]21 | 57.5 |

| SMILES | INHIBITION [%] |
| --- | --- |
| Cc1cnc(C)c(N2CCN(Cc3ccc(C)c(C)c3)CC2)n1 | 75 |
| CCC1CN(C)c2ccccc2CN1C(=O)c1c[nH]c(=O)cc1C (configuration not stated) | 28.7 |
| Cc1ccc(S(=O)(=O)N2C[C@@H]3C[C@@H](NC(=O)C(C)(C)C)[C@@H]3C2)cc1 | 44.9 |
| CCCOc1cccc(C(=O)Oc2cc(=O)n3cccc(C)c3n2)c1 | 22.6 |
| C/C=C(\C)CN1C[C@H](NC(=O)CN2CCCC2=O)[C@@H](c2ccc(C)o2)C1 | 18.3 |
| CC(C)c1nn(C)cc1CNCc1ccnc(N(C)C)c1 | 23.7 |
| CC(C)Cc1nnc(NCc2ccsc2)o1 | -54.5 |
| CC(O)CN1CCC(CNCc2cccc(OC(F)(F)F)c2)CC1 (configuration not stated) | 35.4 |
| COc1cccc(OCC(=O)NS(=O)(=O)c2ccc(Br)s2)c1 | 17.5 |
| Cc1c[nH]c(CN2CCOC(c3ccc(F)cc3)C2)c(C)c1=O (configuration not stated) | -3.96 |
| Cc1nccn1CC1CCCN1S(=O)(=O)Cc1cccc(F)c1 (configuration not stated) | -7.35 |
| c1cc(C2CCN(Cc3ccc4c(c3)OCO4)CC2)ccn1 | 19.4 |
| Cc1nc[nH]c1C(=O)N1CCCC2(C1)C(=O)N(C)c1ccccc12 (configuration not stated) | 9.57 |
| COC(=O)[C@@H]1C[C@H](NC(=O)Cn2c(=O)cc(C)c3ccccc32)CN1C | -4.4 |
| CC(NCc1cccnc1)c1cc2c(cc1Br)OCCO2 (configuration not stated) | 15 |
| Cc1ccc(CN(C(=O)NCC2CCCO2)C2CC2)o1 (configuration not stated) | -56.2 |
| CSCc1cc(F)ccc1CNCc1cccc(O)c1 | 5.15 |
| CCc1cc(C(=O)N2CCCC(c3[nH]ncc3S(C)(=O)=O)C2)no1 (configuration not stated) | 24.8 |
| CC(C)=CCN1CCC(c2nnc(CN3CCN(C)CC3)n2C)CC1 | 25.4 |
| CCC(Nc1cccc(Oc2ccccn2)c1)C(N)=O (configuration not stated) | 62 |
| CC(C)c1ccc(OCCC(=O)N2CCCN(C(N)=O)CC2)cc1 | -4 |
| CC(C)N1CCC(CC(=O)NC(C(=O)O)c2ccc(F)cc2)CC1 (configuration not stated) | 33.9 |
| COCc1noc(-c2ccc(N(C)Cc3cc(C)no3)nc2)n1 | 33.5 |
| Cc1noc([C@@]23CCO[C@@H]2CCN(C(=O)c2cc(C)on2)C3)n1 | 61.9 |
| Cc1ccc(CN(C)C(=O)c2cnsn2)cc1 | 65.2 |
| c1cc(CN2CC[C@@H]3CN(c4cncnc4)C[C@@H]3C2)ccn1 | 27.6 |

| SMILES | INHIBITION [%] |
| --- | --- |
| CC(C)(C)C(=O)N1CCCc2c(cnn2-c2ccccc2)C1 | -43.9 |
| O=C(CCc1ccccc1F)N1CCC(Nc2cccnn2)CC1 | 1.78 |
| CCS(=O)(=O)N1CCC2(CCC(N3CCCC3)c3ccccc32)CC1 (configuration not stated) | 23.1 |
| CC(C)N(C)C(=O)c1ccc(Cl)c(NC(=O)CCN2C(=O)CCC2=O)c1 | 35.2 |
| CNc1ncc(-c2ccnn2C2CCN(C(C)=O)CC2)cn1 | 42.6 |
| CCc1nn(C)c(Cl)c1CN1C[C@H](NC(=O)CCO)[C@@H](C(C)C)C1 | 14.8 |
| COc1cc(CNCc2c(C)nn(C)c2N(C)C)ccn1 | 42.6 |
| O=C(NCc1ccccc1CN1CCOCC1)Nc1nncs1 | -10.4 |
| CS(=O)(=O)NCCCN1CCCC1c1ccsc1 (configuration not stated) | -5.25 |
| Cc1cc(C)n(CC(C)Nc2nc(C)nc3c2CCNC3)n1 (configuration not stated) | -9.18 |
| CC(C)CN1Cc2c(C(=O)NC3CC3)ncn2-c2ccccc2S1(=O)=O | 50.9 |
| CC(C)c1noc(CCCC(=O)NC2CCS(=O)(=O)C2)n1 (configuration not stated) | -7.46 |
| CNC(=O)Cc1ccc(-n2ccnc2-c2cccc(C(=O)O)c2)cc1 | 15.6 |
| Cc1ccc(C#N)c(N2CCCC(c3nccn3Cc3cscn3)C2)n1 (configuration not stated) | 56.7 |
| CCCc1cc(N2CCCC2Cn2nc(C)cc2C)n2ncnc2n1 (configuration not stated) | -48.1 |
| CCCN1CCCCC1C(=O)Nc1ccc(-c2nnc[nH]2)cc1 (configuration not stated) | -28.6 |
| COc1ncccc1CNC(=O)NC1CCOc2ccccc21 (configuration not stated) | 29.6 |
| COCCc1noc(CN2CCCC2Cn2cccn2)n1 (configuration not stated) | 38.8 |
| CCCn1cc(C(=O)N2CCCC2(C)c2nc(C)cc(C)n2)cn1 (configuration not stated) | -3.02 |
| CN(Cc1n[nH]c2c1CCCCC2)C(=O)c1cc(-c2cccn2C)n[nH]1 | -89.3 |
| COC(=O)[C@H]1C[C@@H](O)CCN1S(=O)(=O)c1cc(Cl)ccc1OC | -16.9 |
| COCCC1(CO)CCCN(C(=O)c2cccnc2OC)C1 (configuration not stated) | 43.4 |
| COc1ccnc(N2CCN(CC(=O)N3CCC(C)CC3)CC2)n1 | -22.9 |
| CCc1cc(CNC(=O)C2CCCN(C(=O)NCC(C)C)C2)[nH]n1 (configuration not stated) | 22.5 |
